Measured values: PubChem BioAssay (EPA / NIEHS)
Values joined by “and” are separate entries in the source; they are usually repeats but may differ in a detail not shown here. Equal entries are not always repeated. Results filed as inconclusive are left out. Some structures have more than one record in an assay (separate samples or runs), and their calls can disagree. Active and inactive are the calls of the source. How the source made its calls, unless noted: active means hit-call score of the fitted dose curve at least 0.9, where 1 is the maximum; inactive means score below 0.9.

Key:
[1] = biological target: Glucocorticoid receptor (Homo sapiens) (UniProt P04150); experiment: ATG_GR_TRANS: Attagene TRANS-FACTORIAL HepG2 Assay for human Glucocorticoid Receptor (GR) (AID 2282978; active means hit-call score of the fitted dose curve at least 0.9, where 1 is the maximum;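 further: activators score as hits since higher reporter transcript over DMSO is fitted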); details: HepG2 Attagene TRANS GR reporter, mRNA transcription
Procedure, shortened: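 In this trans-factorial format, exogenous NR-GAL4 chimeric proteins in transfected HepG2 cells regulate GAL4-UAS reporter transcription. After 24 h treatment, reporter mRNA induction relative to DMSO is read by RT-PCR and capillary electrophoresis.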

[2] = biological target: Bile acid receptor (Homo sapiens) (UniProt Q96RI1); experiment: ATG_FXR_TRANS: Attagene TRANS-FACTORIAL HepG2 Assay for Farnesoid X Receptor (FXR) (AID 2282979; active means hit-call score of the fitted dose curve at least 0.9, where 1 is the maximum;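 further: hits raise reporter mRNA above DMSO so AC50 marks FXR activation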); details: HepG2 Attagene TRANS FXR-GAL4 reporter transcription
Procedure, shortened: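 Reporter transcripts from transfected HepG2 cells were measured 24 h after dosing, using RT-PCR with capillary electrophoresis of 6-FAM-labelled fragments. The read-out reflects activity of exogenous FXR-Gal4 chimera on GAL4-UAS units, with induction relative to DMSO.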

[3] = biological target: Oxysterols receptor LXR-alpha (Homo sapiens) (UniProt Q13133); experiment: ATG_LXRa_TRANS: Attagene TRANS-FACTORIAL HepG2 Assay for human Liver X Receptor alpha (LXRa) (AID 2282980; active means hit-call score of the fitted dose curve at least 0.9, where 1 is the maximum); details: HepG2 Attagene TRANS reporter, LXRa transactivation
Procedure, shortened: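 Chemical-induced reporter mRNA measured by RT-PCR with fluorescent labelling and capillary electrophoresis after 24 h dosing of transiently transfected HepG2 cells expressing exogenous NR-Gal4 chimeras; increases scored against DMSO baseline.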

[4] = biological target: Oxysterols receptor LXR-beta (Homo sapiens) (UniProt P55055); experiment: ATG_LXRb_TRANS: Attagene TRANS-FACTORIAL HepG2 Assay for human Liver X Receptor beta (LXRb) (AID 2282981; active means hit-call score of the fitted dose curve at least 0.9, where 1 is the maximum); details: HepG2 Attagene TRANS GAL4-LXRb reporter, mRNA
Procedure, shortened: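 HepG2 cells transiently transfected with multiple reporter transcription units carrying chimeric NR-Gal4 proteins acting on GAL4-UAS reporters; compound exposure 24 h. Reporter mRNA quantified by RT-PCR, 6-FAM labelling, HpaI digestion and capillary electrophoresis; gain of signal versus DMSO.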

[5] = ATG_M_32_TRANS: Attagene TRANS-FACTORIAL HepG2 Assay for M32 Transcription Factor (Internal Marker) (AID 2282984; active means hit-call score of the fitted dose curve at least 0.9, where 1 is the maximum;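 further: transcript level of a background control reporter unit measured by RT-PCR and capillary electrophoresis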); details: HepG2 Attagene TRANS M32 internal marker reporter
Procedure, shortened: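 HepG2 cells transiently transfected with multiple GAL4-UAS reporter transcription units, dosed for 24 hours; reporter mRNA quantified by RT-PCR, 6-FAM primer extension, HpaI digestion and capillary electrophoresis. Gain-of-signal fitted versus DMSO baseline; internal background-control marker.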

[6] = biological target: Transcriptional activator Myb (Homo sapiens) (UniProt P10242); experiment: ATG_Myb_CIS: Attagene CIS-FACTORIAL HepG2 Assay for human Myeloblastosis (Myb) Proto-Oncogene Transcription Factor (AID 2282986); details: HepG2 Attagene CIS-FACTORIAL Myb reporter transcription; actives raise or lower the signal
Procedure, shortened: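 Steps: transfect HepG2 with cis-regulated reporter units; dose with chemical for 24 h; isolate RNA, reverse-transcribe, PCR-amplify and FAM-label reporter sequences; digest with HpaI; resolve by capillary electrophoresis. Activity fitted in both directions relative to DMSO.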

[7] = biological target: Nuclear respiratory factor 1 (Homo sapiens) (UniProt Q16656); experiment: ATG_NRF1_CIS: Attagene CIS-FACTORIAL HepG2 Assay for human Nuclear Respiratory Factor 1 (NRF1) Orphan Gene (AID 2282987); details: HepG2 NRF1 cis-element reporter, Attagene multiplex; actives raise or lower the signal
Procedure, shortened: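 Fluorescence intensity of labelled reporter cDNA fragments, resolved by capillary electrophoresis, served as readout for NRF1 cis-element activity. Transiently transfected HepG2 cells were dosed for 24 hours; activity in either direction was fitted against DMSO negative control.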

[8] = ATG_NFI_CIS: Attagene CIS-FACTORIAL HepG2 Assay for human Nuclear Factor I (NFI) (AID 2282989); details: HepG2 cis-regulatory reporter, NFI response element transcription; actives raise or lower the signal
Procedure, shortened: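 HepG2 cells transiently transfected with cis-element-driven multiplexed reporter transcription units, dosed for 24 h. Reporter mRNA quantified by RT-PCR, fluorescent labelling, HpaI digestion and capillary electrophoresis; bidirectional fit versus DMSO baseline.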

[9] = biological target: Myc proto-oncogene protein (Homo sapiens) (UniProt P01106); experiment: ATG_Myc_CIS: Attagene CIS-FACTORIAL HepG2 Assay for human Myelocytomatosis (Myc) Proto-Oncogene Transcription Factor (AID 2282990); details: HepG2, Attagene cis-reporter transcription factor activity; actives raise or lower the signal
Procedure, shortened: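 HepG2 cells transiently transfected with multiple cis-promoter-driven reporter transcription units, so endogenous TF activity is read. After 24 h compound exposure, reporter mRNA was quantified by RT-PCR, 6-FAM labelling, HpaI digestion and capillary electrophoresis; bidirectional fit versus DMSO.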

[10] = ATG_NF_kB_CIS: Attagene CIS-FACTORIAL HepG2 Assay for human Nuclear Factor Kappa B (NF-kB) (AID 2282991); details: HepG2 Attagene cis-factorial NF-kB reporter mRNA; actives raise or lower the signal
Procedure, shortened: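 Endogenous transcription factor activity in HepG2 was captured via cis-regulated reporter constructs; after 24 h dosing, reporter mRNA was reverse-transcribed, amplified, fluorescently labelled and sized by capillary electrophoresis, with activity fitted bidirectionally relative to DMSO.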

[11] = ATG_NRF2_ARE_CIS: Attagene CIS-FACTORIAL HepG2 Assay for human Nuclear Factor Erythroid 2 Related Factor 2 (NFR2) response to Antioxidant Response Elements (ARE) (AID 2282992); details: HepG2 Attagene ARE/NRF2 reporter, transcription factor activity; actives raise or lower the signal;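 on AC50: reporter mRNA level measured by RT-PCR and capillary electrophoresis fluorescence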
Procedure, shortened: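 HepG2 cells transiently transfected with multiplexed cis-element reporter constructs, 24 h after chemical dosing; reporter mRNA quantified by RT-PCR, fluorescent primer extension, HpaI digestion and capillary electrophoresis. Bidirectional fit relative to DMSO.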

[12] = ATG_Oct_MLP_CIS: Attagene CIS-FACTORIAL HepG2 Assay for human Octamer-Binding Transcription Factor (Oct) (AID 2282993); details: HepG2 Attagene cis-factorial Oct reporter, mRNA; actives raise or lower the signal
Procedure, shortened: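 HepG2 cells transiently transfected with cis-promoter-driven multiplexed reporter transcription units, dosed for 24 h. Reporter mRNA quantified by RT-PCR, fluorescent labelling, HpaI digestion and capillary electrophoresis; bidirectional fits versus DMSO baseline.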

[13] = biological target: Cellular tumor antigen p53 (Homo sapiens) (UniProt P04637); experiment: ATG_p53_CIS: Attagene CIS-FACTORIAL HepG2 Assay for human p53 Transcription Factor (AID 2282994); details: HepG2 p53 cis-element reporter, Attagene mRNA; actives raise or lower the signal
Procedure, shortened: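 HepG2 cells transiently transfected with cis-regulated multiple reporter transcription units, dosed 24 h. Reporter mRNA measured by RT-PCR, 6-FAM primer extension, HpaI digestion and capillary electrophoresis; bidirectional fit relative to DMSO.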

[14] = biological target: Nuclear receptor subfamily 4 group A member 2 (Homo sapiens) (UniProt P43354); experiment: ATG_NURR1_TRANS: Attagene TRANS-FACTORIAL HepG2 Assay for human Nuclear Receptor Related Protein 1 (NURR1) (AID 2282985; active means hit-call score of the fitted dose curve at least 0.9, where 1 is the maximum); details: HepG2 Attagene TRANS reporter, mRNA readout
Procedure, shortened: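 HepG2 cells transiently transfected with GAL4-UAS reporter units and chimeric NR-Gal4 constructs; chemical exposure 24 h. Reporter mRNA quantified by RT-PCR, fluorescent labelling and capillary electrophoresis; gain of signal fitted relative to DMSO baseline.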

[15] = ATG_M_06_TRANS: Attagene TRANS-FACTORIAL HepG2 Assay for M06 Transcription Factor (Internal Marker) (AID 2282983; active means hit-call score of the fitted dose curve at least 0.9, where 1 is the maximum;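 further: reporter transcript level by RT-PCR then capillary electrophoresis fluorescence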); details: HepG2 Attagene TRANS M06 internal marker reporter
Procedure, shortened: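 Cells: HepG2, transient multi-reporter transfection. Exposure: 24 h. Detection: RT-PCR, 6-FAM labelling, HpaI digestion (2 h, 37 °C), capillary electrophoresis. Baseline: DMSO.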

[16] = biological target: Hepatocyte nuclear factor 4-alpha (Homo sapiens) (UniProt P41235); experiment: ATG_HNF4a_TRANS: Attagene TRANS-FACTORIAL HepG2 Assay for human Hepatocyte Nuclear Factor 4 alpha (HNF4a) (AID 2282982; active means hit-call score of the fitted dose curve at least 0.9, where 1 is the maximum); details: HepG2 HNF4a transactivation reporter, mRNA readout
Procedure, shortened: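 HepG2 cells transiently transfected with multiplexed GAL4-UAS reporter units responsive to chimeric NR-GAL4 proteins; compound exposure 24 h. Reporter mRNA quantified by RT-PCR, 6-FAM labelling, HpaI digestion and capillary electrophoresis; gain of signal versus DMSO baseline.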

[17] = BSK_3C_uPAR: BioMAP Diversity Plus: 3C Assay for Urokinase-type plasminogen activator receptor (uPAR) Biomarker Activity (AID 2282998); details: BioMAP 3C HUVEC, uPAR biomarker ELISA; actives raise or lower the signal
Procedure, shortened: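 Human umbilical vein endothelial primary cells were exposed to test chemical for 24 h. Cell-surface uPAR was then quantified by ELISA, and responses were fitted bidirectionally against DMSO as negative control and baseline.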

[18] = BSK_3C_VCAM1: BioMAP Diversity Plus: 3C Assay for Vascular cell adhesion molecule 1 (VCAM1) Biomarker Activity (AID 2282999); details: BioMAP 3C HUVEC, VCAM1 ELISA, cytokine-stimulated; actives raise or lower the signal
Procedure, shortened: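 Human umbilical vein endothelial cells were dosed with compound for 24 h, after which cell-surface VCAM-1 was quantified by ELISA. Bidirectional curve fitting used DMSO as negative control and activity baseline.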

Transcriptional activator Myb (Homo sapiens), sequence (P10242 whole entry, looked up): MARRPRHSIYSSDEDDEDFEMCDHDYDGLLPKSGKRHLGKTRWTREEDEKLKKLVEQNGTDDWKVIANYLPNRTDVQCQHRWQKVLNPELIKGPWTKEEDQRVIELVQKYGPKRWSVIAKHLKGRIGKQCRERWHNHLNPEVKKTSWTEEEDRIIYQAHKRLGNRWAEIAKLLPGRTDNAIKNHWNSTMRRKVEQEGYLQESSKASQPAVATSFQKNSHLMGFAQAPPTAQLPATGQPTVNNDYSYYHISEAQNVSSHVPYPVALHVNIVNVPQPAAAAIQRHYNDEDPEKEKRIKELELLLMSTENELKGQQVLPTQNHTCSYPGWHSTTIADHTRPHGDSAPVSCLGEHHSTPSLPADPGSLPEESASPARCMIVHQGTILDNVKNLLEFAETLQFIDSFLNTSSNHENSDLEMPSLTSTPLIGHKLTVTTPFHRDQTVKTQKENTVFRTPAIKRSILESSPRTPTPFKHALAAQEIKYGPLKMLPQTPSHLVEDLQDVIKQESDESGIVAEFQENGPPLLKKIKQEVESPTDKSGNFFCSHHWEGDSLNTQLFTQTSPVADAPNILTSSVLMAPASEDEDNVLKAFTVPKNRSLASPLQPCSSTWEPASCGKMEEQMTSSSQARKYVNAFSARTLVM
Cellular tumor antigen p53 (Homo sapiens), sequence (P04637 whole entry, looked up): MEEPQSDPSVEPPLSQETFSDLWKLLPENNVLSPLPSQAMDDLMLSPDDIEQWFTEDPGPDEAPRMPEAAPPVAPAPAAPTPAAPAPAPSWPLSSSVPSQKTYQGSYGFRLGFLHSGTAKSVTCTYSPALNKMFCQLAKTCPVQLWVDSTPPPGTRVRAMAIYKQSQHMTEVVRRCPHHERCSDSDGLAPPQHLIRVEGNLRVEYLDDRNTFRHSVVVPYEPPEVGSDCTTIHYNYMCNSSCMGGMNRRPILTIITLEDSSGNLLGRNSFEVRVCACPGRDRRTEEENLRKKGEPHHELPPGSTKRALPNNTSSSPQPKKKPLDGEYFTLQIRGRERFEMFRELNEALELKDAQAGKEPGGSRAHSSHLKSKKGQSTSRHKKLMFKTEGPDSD
Oxysterols receptor LXR-alpha (Homo sapiens), sequence (Q13133 whole entry, looked up, the tested form may be a part): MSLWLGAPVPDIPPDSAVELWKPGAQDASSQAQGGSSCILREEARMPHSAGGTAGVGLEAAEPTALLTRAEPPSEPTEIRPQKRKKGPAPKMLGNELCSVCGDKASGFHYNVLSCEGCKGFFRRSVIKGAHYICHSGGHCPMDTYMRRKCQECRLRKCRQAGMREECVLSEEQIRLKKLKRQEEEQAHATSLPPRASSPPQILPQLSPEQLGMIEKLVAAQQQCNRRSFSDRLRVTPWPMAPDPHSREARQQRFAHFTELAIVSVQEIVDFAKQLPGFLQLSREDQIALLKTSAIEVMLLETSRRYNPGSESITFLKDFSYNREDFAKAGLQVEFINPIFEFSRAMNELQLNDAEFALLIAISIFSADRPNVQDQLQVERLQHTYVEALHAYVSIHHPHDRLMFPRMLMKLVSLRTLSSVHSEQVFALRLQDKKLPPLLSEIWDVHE
Nuclear respiratory factor 1 (Homo sapiens), sequence (Q16656 whole entry, looked up, the tested form may be a part): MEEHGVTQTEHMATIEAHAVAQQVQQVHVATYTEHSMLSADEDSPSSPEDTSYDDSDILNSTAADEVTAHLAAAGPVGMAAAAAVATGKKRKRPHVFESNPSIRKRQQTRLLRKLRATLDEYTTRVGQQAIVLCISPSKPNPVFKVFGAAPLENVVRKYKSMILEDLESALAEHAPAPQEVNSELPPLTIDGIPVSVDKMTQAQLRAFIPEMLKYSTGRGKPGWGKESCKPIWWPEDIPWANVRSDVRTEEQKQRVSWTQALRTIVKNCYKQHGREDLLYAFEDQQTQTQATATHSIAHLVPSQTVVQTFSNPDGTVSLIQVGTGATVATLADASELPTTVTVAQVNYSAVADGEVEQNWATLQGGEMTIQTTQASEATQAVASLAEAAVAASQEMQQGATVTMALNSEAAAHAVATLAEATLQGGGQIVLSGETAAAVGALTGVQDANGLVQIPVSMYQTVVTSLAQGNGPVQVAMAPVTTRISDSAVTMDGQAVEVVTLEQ
Glucocorticoid receptor (Homo sapiens), sequence (P04150 whole entry, looked up, the tested form may be a part): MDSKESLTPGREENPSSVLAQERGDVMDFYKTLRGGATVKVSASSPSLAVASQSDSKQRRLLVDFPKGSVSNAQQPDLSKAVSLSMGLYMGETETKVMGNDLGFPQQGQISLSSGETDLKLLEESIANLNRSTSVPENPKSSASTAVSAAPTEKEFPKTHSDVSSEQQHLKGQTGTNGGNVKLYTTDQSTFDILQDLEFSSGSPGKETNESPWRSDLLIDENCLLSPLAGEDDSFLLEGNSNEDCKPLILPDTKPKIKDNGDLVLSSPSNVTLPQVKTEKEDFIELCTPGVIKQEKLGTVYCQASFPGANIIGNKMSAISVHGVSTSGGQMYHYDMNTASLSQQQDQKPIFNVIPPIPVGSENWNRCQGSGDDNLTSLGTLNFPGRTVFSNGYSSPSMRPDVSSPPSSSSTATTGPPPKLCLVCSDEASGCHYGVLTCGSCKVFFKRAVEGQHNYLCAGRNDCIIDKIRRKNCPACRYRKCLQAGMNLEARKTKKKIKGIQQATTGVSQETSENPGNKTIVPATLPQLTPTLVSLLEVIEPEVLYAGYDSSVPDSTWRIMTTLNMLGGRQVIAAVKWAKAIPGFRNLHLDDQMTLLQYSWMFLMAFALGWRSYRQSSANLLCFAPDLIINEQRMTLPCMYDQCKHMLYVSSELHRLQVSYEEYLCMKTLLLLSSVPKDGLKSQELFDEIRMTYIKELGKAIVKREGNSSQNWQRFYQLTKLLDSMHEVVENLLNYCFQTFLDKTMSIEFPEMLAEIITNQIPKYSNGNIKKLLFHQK
Myc proto-oncogene protein (Homo sapiens), sequence (P01106 whole entry, looked up): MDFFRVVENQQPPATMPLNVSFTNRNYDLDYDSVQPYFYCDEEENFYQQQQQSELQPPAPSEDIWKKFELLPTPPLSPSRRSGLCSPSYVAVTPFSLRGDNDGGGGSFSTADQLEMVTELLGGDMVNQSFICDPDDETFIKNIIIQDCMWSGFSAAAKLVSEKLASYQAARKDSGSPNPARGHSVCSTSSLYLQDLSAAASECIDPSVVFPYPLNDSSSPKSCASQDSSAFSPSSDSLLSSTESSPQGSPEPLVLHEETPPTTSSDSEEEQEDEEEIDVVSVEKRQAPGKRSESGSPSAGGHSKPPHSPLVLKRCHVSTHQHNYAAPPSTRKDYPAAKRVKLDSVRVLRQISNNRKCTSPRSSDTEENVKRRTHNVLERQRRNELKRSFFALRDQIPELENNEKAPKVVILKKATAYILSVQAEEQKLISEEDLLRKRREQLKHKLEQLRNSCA
Oxysterols receptor LXR-beta (Homo sapiens), sequence (P55055 whole entry, looked up, the tested form may be a part): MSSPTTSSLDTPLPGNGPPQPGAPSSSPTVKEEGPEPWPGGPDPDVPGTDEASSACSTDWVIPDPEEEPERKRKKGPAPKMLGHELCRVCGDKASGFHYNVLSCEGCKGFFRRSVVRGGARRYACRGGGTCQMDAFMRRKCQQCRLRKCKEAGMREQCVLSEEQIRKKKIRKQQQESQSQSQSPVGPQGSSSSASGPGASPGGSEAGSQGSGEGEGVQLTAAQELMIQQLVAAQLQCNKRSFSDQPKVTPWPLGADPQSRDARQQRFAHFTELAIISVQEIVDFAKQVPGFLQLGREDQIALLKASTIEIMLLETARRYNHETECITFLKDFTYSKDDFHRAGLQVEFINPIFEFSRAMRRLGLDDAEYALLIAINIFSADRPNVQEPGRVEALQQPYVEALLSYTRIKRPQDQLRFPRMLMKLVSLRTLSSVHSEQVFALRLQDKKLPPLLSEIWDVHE
Hepatocyte nuclear factor 4-alpha (Homo sapiens), sequence (P41235 whole entry, looked up, the tested form may be a part): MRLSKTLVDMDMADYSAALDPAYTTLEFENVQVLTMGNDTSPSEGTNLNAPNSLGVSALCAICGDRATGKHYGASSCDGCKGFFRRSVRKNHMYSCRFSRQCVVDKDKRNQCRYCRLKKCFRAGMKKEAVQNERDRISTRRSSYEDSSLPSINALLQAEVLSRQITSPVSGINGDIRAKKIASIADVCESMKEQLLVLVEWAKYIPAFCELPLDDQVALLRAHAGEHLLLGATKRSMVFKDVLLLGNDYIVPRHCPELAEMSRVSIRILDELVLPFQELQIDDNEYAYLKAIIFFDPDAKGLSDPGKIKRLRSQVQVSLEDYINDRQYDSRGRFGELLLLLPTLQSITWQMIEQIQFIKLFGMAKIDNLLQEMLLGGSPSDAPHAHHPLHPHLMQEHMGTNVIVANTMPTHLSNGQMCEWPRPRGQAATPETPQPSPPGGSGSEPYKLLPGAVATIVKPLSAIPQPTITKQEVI
Bile acid receptor (Homo sapiens), sequence (Q96RI1 whole entry, looked up, the tested form may be a part): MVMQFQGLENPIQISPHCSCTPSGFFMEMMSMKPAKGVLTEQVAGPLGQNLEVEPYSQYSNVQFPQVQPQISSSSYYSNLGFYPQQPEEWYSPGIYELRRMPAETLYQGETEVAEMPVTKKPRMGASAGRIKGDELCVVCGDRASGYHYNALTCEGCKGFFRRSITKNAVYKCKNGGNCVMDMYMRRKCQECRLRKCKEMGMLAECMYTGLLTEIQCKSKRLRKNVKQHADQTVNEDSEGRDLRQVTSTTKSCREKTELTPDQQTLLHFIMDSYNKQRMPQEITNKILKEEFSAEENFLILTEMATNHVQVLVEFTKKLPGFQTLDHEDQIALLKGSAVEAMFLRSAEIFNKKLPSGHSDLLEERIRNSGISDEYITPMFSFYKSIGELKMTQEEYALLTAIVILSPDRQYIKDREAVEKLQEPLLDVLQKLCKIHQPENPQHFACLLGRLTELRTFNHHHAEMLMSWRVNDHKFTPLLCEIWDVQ

| Compound | outcome [1] | outcome [2] | outcome [3] | outcome [4] | outcome [5] | outcome [6] | outcome [7] | outcome [8] | outcome [9] | outcome [10] | outcome [11] | outcome [12] | outcome [13] | outcome [14] | AC50 [11] | outcome [15] | AC50 [10] | outcome [16] | AC50 [17] | AC50 [18] |
| --- | --- | --- | --- | --- | --- | --- | --- | --- | --- | --- | --- | --- | --- | --- | --- | --- | --- | --- | --- | --- |
| CC(C)CCOC(=O)CC(C)C | inactive | inactive | inactive | inactive | inactive | inactive | inactive | inactive | inactive | inactive | inactive | inactive | inactive | – | – | – | – | – | – | – |
| CCCc1ccc(O)cc1 | inactive | inactive | – | inactive | – | inactive | inactive | inactive | inactive | inactive | – | inactive | inactive | inactive | 36 µM (active) | – | – | – | – | – |
| C=C/C(C)=C/C/C=C(\C)CCC=C(C)C | inactive | inactive | – | – | inactive | inactive | inactive | inactive | inactive | – | – | inactive | inactive | inactive | 67.1 µM (active) | inactive | 100 µM (active) | – | – | – |
| CCC=C(C)C=O | inactive | inactive | – | inactive | inactive | inactive | inactive | inactive | inactive | inactive | inactive | inactive | inactive | inactive | – | inactive | – | inactive | – | – |
| CCCCCCOC(C)=O | inactive | inactive | inactive | inactive | inactive | inactive | inactive | inactive | inactive | inactive | inactive | inactive | inactive | inactive | – | – | – | inactive | – | – |
| CC(C)C(=O)OCC=Cc1ccccc1 | inactive | inactive | – | – | inactive | inactive | inactive | inactive | inactive | inactive | – | inactive | inactive | inactive | 59.3 µM (active) | – | – | inactive | – | – |
| O=C(O)C1=NN(c2ccc(S(=O)(=O)O)cc2)C(=O)C1 | inactive | – | – | inactive | inactive | inactive | inactive | inactive | inactive | – | inactive | inactive | inactive | inactive | – | – | – | inactive | – | – |
| CCCOC(=O)CC | inactive | – | – | inactive | inactive | inactive | inactive | inactive | inactive | – | inactive | inactive | – | inactive | – | inactive | – | – | – | – |
| N=C1N=C(N)c2ccccc21 | inactive | – | inactive | – | inactive | inactive | inactive | inactive | inactive | – | inactive | inactive | inactive | inactive | – | inactive | – | inactive | – | – |
